± gives the standard deviation.

What all share (experiment): peptide microarray binding signal (635 nm), min-max normalized on array (fraction of array maximum); higher = stronger binding
Common to all, as to conditions: peptide region: H3 20-32

Experiment [1] has as its target T1, HaloTag-ATRX ADD domain (163-292).
T1 chain: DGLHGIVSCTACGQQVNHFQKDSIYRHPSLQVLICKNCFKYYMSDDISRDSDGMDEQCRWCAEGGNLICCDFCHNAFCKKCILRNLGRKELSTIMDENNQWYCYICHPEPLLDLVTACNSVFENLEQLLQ
The gist of the method:
(§1)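 Arrays carried histone 13-mer peptide–cellulose conjugates printed in triplicate on nitrocellulose alongside a Cy3 tracer. After overnight blocking at 4°C, they were incubated for 1 h at 4°C with biotin-labelled HaloTag reader fusions (10 nM to 1 μM) plus streptavidin-Alexa Fluor 647, or with rabbit histone antibodies (1:10,000 to 1:2,000) plus anti-rabbit Alexa 647. Scanning on an Axon GenePix 4000B used 635 nm for signal and 532 nm for misprints. The binding signal reported is each triplicate's mean spot intensity after per-library min-max scaling.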

In experiment [2] the target is HaloTag-ING2 PHD (mouse Ing2 200-280). In outline: as §1
The target of experiment [3] is anti-H3K4me3 antibody ab8580. In outline: as §1
Experiment [4] deals with anti-H3K9me3 antibody ab8898. The gist of the method:
as §1

Where [5] appears, read: peptide modifications: H3K27me3 H3S28ph, binder concentration: 1:2,000 dilution.
The mark [6] stands for this setting: peptide modifications: H3K27me3 H3S28ph, binder concentration: 1:10,000 dilution.
Where [7] appears, read: peptide modifications: H3R26cit H3K27ac, binder concentration: 1:2,000 dilution.
Setting [8] is: peptide modifications: H3R26cit H3K27ac, binder concentration: 1:10,000 dilution.
[9] abbreviates: peptide modifications: H3K27me1 H3S28ph, binder concentration: 1:2,000 dilution.
Where [10] appears, read: peptide modifications: H3K27me1 H3S28ph, binder concentration: 1:10,000 dilution.
Setting [11] is: peptide modifications: H3K27me2 H3S28ph, binder concentration: 1:2,000 dilution.
[12] abbreviates: peptide modifications: H3K27me2 H3S28ph, binder concentration: 1:10,000 dilution.
Where [13] appears, read: peptide modifications: H3R26cit H3K27me1, binder concentration: 1:2,000 dilution.
The mark [14] stands for this setting: peptide modifications: H3R26cit H3K27me1, binder concentration: 1:10,000 dilution.
Where [15] appears, read: peptide modifications: H3K27ac, binder concentration: 1:2,000 dilution.
The mark [16] stands for this setting: peptide modifications: H3K27ac, binder concentration: 1:10,000 dilution.
Setting [17] is: peptide modifications: H3K27ac H3S28ph, binder concentration: 1:2,000 dilution.
The mark [18] stands for this setting: peptide modifications: H3K27ac H3S28ph, binder concentration: 1:10,000 dilution.
Setting [19] is: peptide modifications: H3K27me3, binder concentration: 1:2,000 dilution.
The mark [20] stands for this setting: peptide modifications: H3K27me3, binder concentration: 1:10,000 dilution.
Where [21] appears, read: peptide modifications: H3K27me2, binder concentration: 1:2,000 dilution.
Setting [22] is: peptide modifications: H3K27me2, binder concentration: 1:10,000 dilution.
[23] abbreviates: peptide modifications: H3K27me1, binder concentration: 1:2,000 dilution.
Setting [24] is: peptide modifications: H3K27me1, binder concentration: 1:10,000 dilution.

Consider LATKAARKSAPAT [H3 20-32 L A T K A A R Kme3 Sph A P A T], for which the “peptide microarray binding signal” value in experiment [1] (peptide modifications: H3K27me3 H3S28ph, binder concentration: 50 nM) was 0.00618 ± 0.00025; in experiment [1] (peptide modifications: H3K27me3 H3S28ph, binder concentration: 500 nM), 0.0125 ± 0.00027; in experiment [2] (peptide modifications: H3K27me3 H3S28ph, binder concentration: 10 nM) it was 0.0171 ± 0.0012; in experiment [2] (peptide modifications: H3K27me3 H3S28ph, binder concentration: 100 nM), 0.037 ± 0.0095; in experiment [3] (setting [5]), 0.0312 ± 0.0057; in experiment [3] (setting [6]), 0.0191 ± 0.0066. Also, the “peptide microarray binding signal” value in experiment [4] (setting [5]) was determined as 0.104 ± 0.021; in experiment [4] (setting [6]), 0.0474 ± 0.0052.

On to LATKAARKSAPAT [H3 20-32 L A T K A A Rcit Kac S A P A T], for which the “peptide microarray binding signal” value stood at 0.00486 ± 0.00011 in experiment [1] (peptide modifications: H3R26cit H3K27ac, binder concentration: 50 nM); 0.0109 ± 0.00038 in experiment [1] (peptide modifications: H3R26cit H3K27ac, binder concentration: 500 nM); 0.0232 ± 0.0013 in experiment [2] (peptide modifications: H3R26cit H3K27ac, binder concentration: 10 nM); 0.0235 ± 0.0022 in experiment [2] (peptide modifications: H3R26cit H3K27ac, binder concentration: 100 nM); 0.0101 ± 0.00075 in experiment [3] (setting [7]); 0.00553 ± 0.0019 in experiment [3] (setting [8]). The entries for the “peptide microarray binding signal” value in experiment [4] (setting [7]) and in experiment [4] (setting [8]) were 0.00415 ± 0.0003 and 0.00288 ± 4.3e-05, respectively.

LATKAARKSAPAT [H3 20-32 L A T K A A R Kme Sph A P A T]: the “peptide microarray binding signal” value was 0.00502 ± 0.00011 in experiment [1] (peptide modifications: H3K27me1 H3S28ph, binder concentration: 50 nM); 0.00762 ± 0.00035 in experiment [1] (peptide modifications: H3K27me1 H3S28ph, binder concentration: 500 nM); 0.0135 ± 0.00073 in experiment [2] (peptide modifications: H3K27me1 H3S28ph, binder concentration: 10 nM); 0.0189 ± 0.00035 in experiment [2] (peptide modifications: H3K27me1 H3S28ph, binder concentration: 100 nM); 0.00485 ± 0.0004 in experiment [3] (setting [9]); 0.00519 ± 0.00023 in experiment [3] (setting [10]). Also, the “peptide microarray binding signal” value in experiment [4] (setting [9]) came out at 0.00263 ± 0.00013; in experiment [4] (setting [10]), 0.00277 ± 0.00013.

Turning to LATKAARKSAPAT [H3 20-32 L A T K A A R Kme2 Sph A P A T], the “peptide microarray binding signal” value in experiment [1] (peptide modifications: H3K27me2 H3S28ph, binder concentration: 50 nM) was determined as 0.00527 ± 0.00024; in experiment [1] (peptide modifications: H3K27me2 H3S28ph, binder concentration: 500 nM) it was 0.0144 ± 0.00043; in experiment [2] (peptide modifications: H3K27me2 H3S28ph, binder concentration: 10 nM), 0.0156 ± 0.00093; in experiment [2] (peptide modifications: H3K27me2 H3S28ph, binder concentration: 100 nM), 0.0272 ± 0.0025; in experiment [3] (setting [11]), 0.00985 ± 0.00073; in experiment [3] (setting [12]) it was 0.00508 ± 0.00053. In addition, the figures for the “peptide microarray binding signal” value in experiment [4] (setting [11]) and in experiment [4] (setting [12]) were 0.00619 ± 0.0012 and 0.0129 ± 0.0067, respectively.

Consider LATKAARKSAPAT [H3 20-32 L A T K A A Rcit Kme S A P A T], for which the “peptide microarray binding signal” value in experiment [1] (peptide modifications: H3R26cit H3K27me1, binder concentration: 50 nM) is 0.0118 ± 0.0037; in experiment [1] (peptide modifications: H3R26cit H3K27me1, binder concentration: 500 nM) it was 0.011 ± 0.002; in experiment [2] (peptide modifications: H3R26cit H3K27me1, binder concentration: 10 nM), 0.0174 ± 0.00085; in experiment [2] (peptide modifications: H3R26cit H3K27me1, binder concentration: 100 nM), 0.0171 ± 0.0017; in experiment [3] (setting [13]), 0.00427 ± 0.00087; in experiment [3] (setting [14]), 0.00576 ± 0.00078. Further, the “peptide microarray binding signal” value in experiment [4] (setting [13]) is 0.00346 ± 0.0001; in experiment [4] (setting [14]), 0.002249 ± 2.1e-05.

In the case of LATKAARKSAPAT [H3 20-32 L A T K A A R Kac S A P A T], the “peptide microarray binding signal” value in experiment [1] (peptide modifications: H3K27ac, binder concentration: 50 nM) amounted to 0.00542 ± 6.7e-05; in experiment [1] (peptide modifications: H3K27ac, binder concentration: 500 nM) it was 0.00819 ± 0.00035; in experiment [2] (peptide modifications: H3K27ac, binder concentration: 10 nM) it was 0.013 ± 0.00049; in experiment [2] (peptide modifications: H3K27ac, binder concentration: 100 nM), 0.0498 ± 0.05; in experiment [3] (setting [15]), 0.00461 ± 0.00054; in experiment [3] (setting [16]) it was 0.00508 ± 0.00032. The “peptide microarray binding signal” value in experiment [4] (setting [15]) turned out to be 0.00281 ± 0.00022; in experiment [4] (setting [16]) it was 0.002652 ± 2.3e-05.

Take LATKAARKSAPAT [H3 20-32 L A T K A A R Kac Sph A P A T]: the “peptide microarray binding signal” value in experiment [1] (peptide modifications: H3K27ac H3S28ph, binder concentration: 50 nM) stood at 0.00903 ± 0.00081; in experiment [1] (peptide modifications: H3K27ac H3S28ph, binder concentration: 500 nM), 0.0153 ± 0.0002; in experiment [2] (peptide modifications: H3K27ac H3S28ph, binder concentration: 10 nM) it was 0.0221 ± 0.0015; in experiment [2] (peptide modifications: H3K27ac H3S28ph, binder concentration: 100 nM), 0.0405 ± 0.0074; in experiment [3] (setting [17]), 0.00951 ± 0.0017; in experiment [3] (setting [18]) it was 0.0101 ± 0.0017. For the same molecule, the results for the “peptide microarray binding signal” value in experiment [4] (setting [17]) and in experiment [4] (setting [18]) were 0.00536 ± 0.0021 and 0.00277 ± 6.4e-05, respectively.

For LATKAARKSAPAT [H3 20-32 L A T K A A R Kme3 S A P A T], the “peptide microarray binding signal” value amounted to 0.00602 ± 0.00022 in experiment [1] (peptide modifications: H3K27me3, binder concentration: 50 nM); 0.008 ± 0.00041 in experiment [1] (peptide modifications: H3K27me3, binder concentration: 500 nM); 0.0119 ± 0.00027 in experiment [2] (peptide modifications: H3K27me3, binder concentration: 10 nM); 0.0118 ± 0.00043 in experiment [2] (peptide modifications: H3K27me3, binder concentration: 100 nM); 0.0112 ± 0.0008 in experiment [3] (setting [19]); 0.00907 ± 0.0011 in experiment [3] (setting [20]). Moreover, the “peptide microarray binding signal” value in experiment [4] (setting [19]) worked out at 0.0533 ± 0.0049; in experiment [4] (setting [20]), 0.0225 ± 0.0027.

LATKAARKSAPAT [H3 20-32 L A T K A A R Kme2 S A P A T]: the “peptide microarray binding signal” value in experiment [1] (peptide modifications: H3K27me2, binder concentration: 50 nM) is 0.00292 ± 6.9e-05; in experiment [1] (peptide modifications: H3K27me2, binder concentration: 500 nM), 0.003238 ± 2.5e-05; in experiment [2] (peptide modifications: H3K27me2, binder concentration: 10 nM), 0.00567 ± 0.00012; in experiment [2] (peptide modifications: H3K27me2, binder concentration: 100 nM), 0.00581 ± 0.00013; in experiment [3] (setting [21]), 0.00193 ± 6.9e-05; in experiment [3] (setting [22]), 0.00205 ± 3.8e-05. Besides, the “peptide microarray binding signal” value in experiment [4] (setting [21]) was determined as 0.00153 ± 0.00012; in experiment [4] (setting [22]), 0.00144 ± 3.7e-05.

As to LATKAARKSAPAT [H3 20-32 L A T K A A R Kme S A P A T], the “peptide microarray binding signal” value in experiment [1] (peptide modifications: H3K27me1, binder concentration: 50 nM) stood at 0.00455 ± 9.6e-05; in experiment [1] (peptide modifications: H3K27me1, binder concentration: 500 nM) it was 0.00714 ± 0.00042; in experiment [2] (peptide modifications: H3K27me1, binder concentration: 10 nM), 0.00961 ± 0.00022; in experiment [2] (peptide modifications: H3K27me1, binder concentration: 100 nM), 0.0148 ± 0.00019; in experiment [3] (setting [23]), 0.00402 ± 0.00028; in experiment [3] (setting [24]), 0.00405 ± 0.00025. Also, the “peptide microarray binding signal” value in experiment [4] (setting [23]) is 0.00231 ± 0.00014; in experiment [4] (setting [24]), 0.00208 ± 3.9e-05.

The values above are taken from the supplement of paper PMC4022240.
